Laboratory results from PubChem BioAssay (NCI).
Compounds without any hit were thinned out: in the full panel of roughly 79,000, 15% have a hit. Unmarked numbers belong to inactive results. Cut-off read from the data, not from the text of the source: active = growth inhibition above about 70%; inactive = the rest.

Test: NCI Yeast Anticancer Drug Screen. Data for the sgs1 mgt1 strain (AID 161);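 note: 0% = growth of cultures given vehicle only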
Conditions: S. cerevisiae sgs1 mgt1 strain, at 50.0 µM, hits give high values
Method in brief: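 Genetically altered yeast, compound exposure, growth inhibition relative to vehicle.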

| SMILES | growth inhibition |
| --- | --- |
| Nc1ccc(N)c([N+](=O)[O-])c1 | -27.3% |
| CC(C)=NNC(N)=S | -23.9% |
| CC(=O)Nc1cccc(Cl)c1C | 1.35% |
| CN(C)c1ccc2oc(=O)c3ccccc3c2c1 | 1.55% |
| O=[N+]([O-])c1ccccc1S(=O)c1ccccc1[N+](=O)[O-] | 34.3% |
| CC1CCCCN1C(=S)Nc1ccc(S(=O)(=O)N2CCCCC2)cc1 (stereo not given) | -5.75% |
| CCCCC(=O)c1ccc(OC)cc1 | 2.75% |
| Cc1cc(C)cc(NCCC#N)c1 | 18.4% |
| CCOC(=O)c1[nH]c(C)c(C(=O)O)c1C | 0.2% |
| c1ncc2[nH]cnc2n1 | -11.6% |
| N#CSc1cc(S(N)(=O)=O)ccc1N | 4.05% |
| Cc1cc(=O)n(-c2ccc(F)cc2)[nH]1 | 22.1% |
| Sc1ccc(Nc2c3ccccc3nc3ccccc23)cc1 | 14.9% |
| COC(=O)Nc1nc2ccc(C(=O)c3ccc(F)cc3)cc2[nH]1 | -30.2% |
| O=C(O)c1cc([N+](=O)[O-])ccc1Cl | 7.15% |
| Cc1cc(N)ccc1-c1ccc(N)cc1C | 4.45% |
| Cc1ccc(C(=O)N/N=C/c2ccc3c(c2)OCO3)cc1 | 4.15% |

Test: NCI Yeast Anticancer Drug Screen. Data for the cln2 rad14 strain (AID 165);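 note: 0% = growth equal to vehicle treated cultures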
Conditions: S. cerevisiae cln2 rad14 strain, at 50.0 µM, hits give high values
Method in brief: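 Test compounds were added to cln2 rad14 yeast cultures; inhibition of growth was then determined by comparison with vehicle treatment.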

| SMILES | growth inhibition |
| --- | --- |
| Cc1cccc(CO)c1 | -57% |
| O=C(NCO)c1ccccc1 | 7.75% |
| CC1(C(=O)O)NC(C(=O)O)Cc2c1[nH]c1ccccc21 (stereo not given) | 3.65% |
| COc1ccc(C2(O)CCCCC2)cc1 | 6.45% |
| NNc1ccccc1C(=O)O | -4.15% |
| CCS(=O)(=O)CCCl | 5.9% |
| COC1=CC(=O)c2nc(Cl)ccc2C1=O | -1% |
| COC(=O)c1ccccc1N(C)C | 2.4% |
| Cc1cc(=O)[nH]c(NN=C2CCCC2)n1 | -2.6% |
| CCOC(=O)C/C(C)=N\O | 8.45% |
| CC1(C)OC(=O)C(c2ccsc2)C(=O)O1 | 32.8% |
| O=C(Nc1ccccc1)OCCc1ccccc1 | 42.9% |
| C=CC(=O)OCCCCCCCC | -34.5% |
| Cc1c(C(=O)O)c(=O)n(-c2ccccc2)n1C | 11% |
| C=CCCCCCCCCCOC(C)=O | -9.5% |
| O=C(O)CSCSCC(=O)O | 20.2% |
| CC(=O)OC(OC(C)=O)C1CCCO1 (stereo not given) | 17.1% |
| S=C1NCc2cncnc2N1 | -8.7% |
| Cc1ccncc1C(N)=O | -0.85% |
| CSC[C@H](NC(=O)COc1cccc2cnccc12)C(=O)NC(Cc1ccccc1)C(O)C(=O)N1CSC[C@H]1C(=O)NC(C)(C)C (stereo not given in full) | 17.6% |

| SMILES | growth inhibition |
| --- | --- |
| CC1CC(O)C2C3(C)CCCC2(COC3=O)C12CCC1(CCOC1=O)O2 (stereo not given) | 25.9% |
| CC(C)(C)n1nc(C2CC2)c(Br)c1NC(=O)c1ccccc1F | 3.25% |
| Nc1ccc(N)c([N+](=O)[O-])c1 | -39% |
| CC(C)=NNC(N)=S | -22.8% |
| CC(=O)Nc1cccc(Cl)c1C | 4.9% |
| CN(C)c1ccc2oc(=O)c3ccccc3c2c1 | -2% |
| O=[N+]([O-])c1ccccc1S(=O)c1ccccc1[N+](=O)[O-] | 20.9% |
| CC1CCCCN1C(=S)Nc1ccc(S(=O)(=O)N2CCCCC2)cc1 (stereo not given) | -11.2% |
| CCCCC(=O)c1ccc(OC)cc1 | 6.75% |
| Cc1cc(C)cc(NCCC#N)c1 | -1.75% |
| CCOC(=O)c1[nH]c(C)c(C(=O)O)c1C | -24.9% |
| c1ncc2[nH]cnc2n1 | -69.2% |
| N#CSc1cc(S(N)(=O)=O)ccc1N | -5.35% |
| Cc1cc(=O)n(-c2ccc(F)cc2)[nH]1 | 2.8% |
| Sc1ccc(Nc2c3ccccc3nc3ccccc23)cc1 | 7.3% |
| COC(=O)Nc1nc2ccc(C(=O)c3ccc(F)cc3)cc2[nH]1 | -26.4% |
| O=C(O)c1cc([N+](=O)[O-])ccc1Cl | 21% |
| Cc1cc(N)ccc1-c1ccc(N)cc1C | -39% |
| Cc1ccc(C(=O)N/N=C/c2ccc3c(c2)OCO3)cc1 | 10.8% |

Test: NCI Yeast Anticancer Drug Screen. Data for the bub3 strain (AID 167)
Conditions: S. cerevisiae bub3 mutant strain, at 50.0 µM, hits give high values
Method in brief: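 Whole-cell yeast assay. The mutant strain was incubated with compounds, and growth inhibition was determined by comparison with vehicle-treated cells.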

| SMILES | growth inhibition |
| --- | --- |
| Cc1cccc(CO)c1 | -18.4% |
| O=C(NCO)c1ccccc1 | 13.9% |
| CC1(C(=O)O)NC(C(=O)O)Cc2c1[nH]c1ccccc21 (stereo not given) | 32.4% |
| COc1ccc(C2(O)CCCCC2)cc1 | 7.35% |
| NNc1ccccc1C(=O)O | -2% |
| CCS(=O)(=O)CCCl | 0.95% |
| COC1=CC(=O)c2nc(Cl)ccc2C1=O | 11.8% |
| COC(=O)c1ccccc1N(C)C | 2.65% |
| Cc1cc(=O)[nH]c(NN=C2CCCC2)n1 | -33.5% |
| CCOC(=O)C/C(C)=N\O | 9.15% |
| CC1(C)OC(=O)C(c2ccsc2)C(=O)O1 | -7.05% |
| O=C(Nc1ccccc1)OCCc1ccccc1 | 37.6% |
| C=CC(=O)OCCCCCCCC | 2.4% |
| Cc1c(C(=O)O)c(=O)n(-c2ccccc2)n1C | -16.9% |
| C=CCCCCCCCCCOC(C)=O | -2.8% |
| O=C(O)CSCSCC(=O)O | 4.8% |
| CC(=O)OC(OC(C)=O)C1CCCO1 (stereo not given) | -2.95% |
| S=C1NCc2cncnc2N1 | 3.85% |
| Cc1ccncc1C(N)=O | -11% |
| CSC[C@H](NC(=O)COc1cccc2cnccc12)C(=O)NC(Cc1ccccc1)C(O)C(=O)N1CSC[C@H]1C(=O)NC(C)(C)C (stereo not given in full) | 2.3% |

| SMILES | growth inhibition |
| --- | --- |
| CC1CC(O)C2C3(C)CCCC2(COC3=O)C12CCC1(CCOC1=O)O2 (stereo not given) | 8.35% |
| CC(C)(C)n1nc(C2CC2)c(Br)c1NC(=O)c1ccccc1F | 5.55% |
| Nc1ccc(N)c([N+](=O)[O-])c1 | -14.8% |
| CC(C)=NNC(N)=S | 2.35% |
| CC(=O)Nc1cccc(Cl)c1C | 8.85% |
| CN(C)c1ccc2oc(=O)c3ccccc3c2c1 | 0.5% |
| O=[N+]([O-])c1ccccc1S(=O)c1ccccc1[N+](=O)[O-] | 39.2% |
| CC1CCCCN1C(=S)Nc1ccc(S(=O)(=O)N2CCCCC2)cc1 (stereo not given) | -19.1% |
| CCCCC(=O)c1ccc(OC)cc1 | -8.3% |
| Cc1cc(C)cc(NCCC#N)c1 | 11.8% |
| CCOC(=O)c1[nH]c(C)c(C(=O)O)c1C | -23.8% |
| c1ncc2[nH]cnc2n1 | 8.15% |
| N#CSc1cc(S(N)(=O)=O)ccc1N | -1% |
| Cc1cc(=O)n(-c2ccc(F)cc2)[nH]1 | 50.6% |
| Sc1ccc(Nc2c3ccccc3nc3ccccc23)cc1 | 25.6% |
| COC(=O)Nc1nc2ccc(C(=O)c3ccc(F)cc3)cc2[nH]1 | -17.5% |
| O=C(O)c1cc([N+](=O)[O-])ccc1Cl | 21.9% |
| Cc1cc(N)ccc1-c1ccc(N)cc1C | -23.1% |
| Cc1ccc(C(=O)N/N=C/c2ccc3c(c2)OCO3)cc1 | 6.2% |
